High-throughput results from PubChem.
KDM5B inh: Primary screen for KDM5B Histone Demethylases FDH-coupled qHTS; Lysine-specific demethylase 5B (Homo sapiens), Q9UGL1; 220,000 tested, 2.6% active; AID 1347165, 2019; Potency, µM (series often up to 57.7 µM), hits mostly inhibitors; KDM5B demethylase, FDH-coupled NADH fluorescence (FDH is formaldehyde dehydrogenase); active means well fitted inhibition curve with a large enough effect; further: nearly all actives have a fitted effect of over 70% in size
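Measured: NADH fluorescence change, 30 min, RT. System: KDM5BΔAP 200 nM final, H3K4me3 peptide, α-KG, Fe(II), ascorbate, NAD⁺ plus FDH, pH 7.5 HEPES. Compounds: titrated, 10 min pre-incubation with enzyme.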
Of the large screens only hits and unclear results are named; the others gave an inactive call. The sample as a whole holds a higher share of hits than the screen did.

COCCN1CC(C(=O)NCCOc2ccccc2)CCC1=O (centres undefined)	none
COC(=O)CNC(=O)c1nc(-c2c(C)cccc2C)c2ccccn12	KDM5B inh 28.2µM
C/C(=N\Nc1ccccc1Br)c1ccc(-c2ccccc2)cc1	none
CC(C)NC(=O)c1ccc(-c2nnc3ccc(NC(=O)C4CCC4)cn23)cc1	KDM5B inh 25.1µM
COC(=O)c1sccc1NC(=O)N1CCCC1c1noc(COc2ccc(F)cc2)n1 (centres undefined)	KDM5B inh 32µM
C#CCNC(=O)c1cc(-c2ccccc2OC)c2cnn(C)c2n1	KDM5B inh 89µM
CN1CC(=O)N(C2CCNCC2)Cc2c(NCC(C)(C)C)ncnc21	none
COCCNC(=O)c1cccc2c1-c1ccccc1C2=O	none
O=C(Cc1c[nH]c2ccccc12)Nc1ccc2ccccc2c1	none
CCCn1c(NC(=O)CCOc2ccc(C)cc2)nc2ccccc21	none
Cc1noc(C)c1CC(=O)N1CC(=O)N(C2CCCCC2)CC(OCc2ccccc2)C1 (centres undefined)	none
CCc1ccccc1-n1c(C)nc2cc(C(=O)NCCc3ccc(Cl)cc3)ccc21	none
COc1ccccc1N(CC(=O)NCCc1ccc(F)cc1)S(=O)(=O)c1ccccc1	none
CCCCNC(=O)Cn1c(=O)cc(C)c2c(C)nn(-c3ccc(CC)cc3)c21	none
Cc1nc2cc(NC(=O)C3CC(=O)N(C4CCCC4)C3)ccc2o1 (centres undefined)	none
COCCN1CCOc2nc(-c3ccc(C(=O)N(C)C)cc3)ncc2C1=O	none
CN1[C@@H](CCC(=O)N2CCCC2)CNC(=O)[C@@H]2[C@H]1CCN2Cc1ccc(C(F)(F)F)cc1	none
CCCNC(=O)c1c(C)oc2ccn(Cc3ccc(F)cc3)c(=O)c12	none
O=C(Nc1ccccc1)N1CCN(c2nc3ncccc3o2)CC1	none
CC(C)(C)c1ccc(OCC(O)CNS(=O)(=O)c2ccc(Br)cc2)cc1 (centres undefined)	none
CN1CCCCC1CCn1cnc2c1c(=O)n(C)c(=O)n2C (centres undefined)	none
COCCNc1c(-c2noc(C)c2C(=O)Nc2ccc(OC)nc2)cnn1C	none
O=C(CSc1nc(-c2ccccc2)cc(=O)[nH]1)Nc1oncc1-c1ccccc1	none
O=C(CSc1nc2ccccc2s1)Nc1ccc(F)c(F)c1	none
Fc1ccc(OCc2nc(CSc3ncc(-c4ccc(F)cc4)o3)cs2)cc1	none
COCCNC(=O)C[C@@H]1C[C@@H](C(C)C)[C@H](CNS(=O)(=O)c2ccccc2)C=C1C	none
O=C1COCC2(CN1Cc1cccc(OC(F)(F)F)c1)CN(c1ccccc1F)C2	none
O=C(Cc1cccc(F)c1)N1CCCC(Cc2nc(C3CCOCC3)no2)C1 (centres undefined)	KDM5B inh 28.2µM
COc1cccc(-c2nnnn2[C@H]2CO[C@H]3[C@@H]2OC[C@@H]3NS(=O)(=O)c2cccs2)c1	none
CC(C)CNc1ccc2c(n1)C(C)(C(=O)N1CCOCC1)CN(Cc1ccccc1)C2 (centres undefined)	KDM5B inh 31.6µM
CCN(CC)C(=O)CSc1nc(N2CCCC2)c2c(c1C#N)CCCC2	none
O=C1Nc2ccc(Br)cc2C(=O)N2CCN(C(=O)c3cccnc3)C[C@H]12	none
C=CCO[C@@H]1C[C@H]2C(=O)Nc3ccc(-c4ccc(OC)cc4)cc3C(=O)N2C1	KDM5B inh 35.5µM
N#CC1(NC(=O)CSC2=Nc3ccccc3CS2)CCCCC1	none
O=C(CCNc1c(-c2ccc(F)cc2)nc2cnccn12)NC1CCCC1	KDM5B inh 28.2µM
O=C(c1ccccc1)N(Cc1ccc2[nH]ccc2c1)C1CC1	none
CC(=O)Nc1ccc(NC(=O)C(C)C)cc1Cl	none
CC(=O)Nc1cccc(C(C)NC(=O)NC(c2ccc(Cl)cc2)C(C)C)c1 (centres undefined)	none
CCNC(=O)N1CCC(Oc2ncccc2C(=O)N(C)C)C1 (centres undefined)	none
O=C(CN1CCN(c2ccccn2)CC1)Nc1cc(F)ccc1F	none
COc1cccc2cc(-c3csc(-c4ccccc4)n3)c(=O)oc12	none
Cc1ccc(C(CC(=O)N2CCc3ccccc3C2)c2cn(C)c3ccccc23)cc1 (centres undefined)	KDM5B inh 17.8µM
COc1ccccc1-c1cc(NC(=O)COc2ccc(C)c(C)c2)n(-c2ccccc2)n1	none
CCCc1noc(-c2cccn3c(CNC(=O)c4ccccc4Cl)nnc23)n1	KDM5B inh 28µM
CCCN1C(=O)C(C)=C(C)C1c1cn(C)c2ccccc12 (centres undefined)	none
O=C(Nc1cccc(F)c1)N1Cc2[nH]cnc2C[C@H]1c1nc(-c2ccncc2)no1	none
COc1ccc(C(=O)/C=C/c2ccccc2OC(F)F)c(OC)c1	none
COc1ccc(-c2ccc3ncn(C)c(=O)c3n2)cc1OC	none
COCC(=O)Nc1nc2c(s1)C[C@@H]1[C@](C)(CO)[C@H](O)CC[C@@]1(C)[C@@H]2CC(=O)NCc1ccc(OC)cc1	none
Cc1ccc(-c2cc(C(=O)Nc3nncs3)c3ccccc3n2)c(C)c1	none
O=C(Cc1c[nH]c2ncc(-c3cccnc3)cc12)NCCc1ccccn1	none
COC(=O)CSc1nc2ccsc2c(=O)n1C	none
CCCCCCC(=O)N1CCCC(c2nc(-c3cccc(OC)c3)no2)C1 (centres undefined)	none
Cc1ccc(N/N=C/c2ccc(C(C)(C)C)cc2)cc1Cl	none
COCCN(Cc1nccs1)C(=O)c1cnc(-c2ccccn2)[nH]c1=O	KDM5B inh 11.2µM
COc1cc(-c2nc3cc(NC(=O)c4ccc(Cl)cc4)ccc3o2)cc(OC)c1OC	none
Cc1nc(-c2cccc(Cl)c2)n(CC(=O)NC(C)C)c(=O)c1CCO	none
CCOc1ccccc1/C=C1\NC(=O)NC1=O	none
CCCOc1ccc(-c2nonc2NC(=O)Cc2ccc(OC)cc2)cc1	none
COc1ccccc1-c1nc2nccc(-c3ccc(Cl)cc3)n2n1	KDM5B inh 32µM
CSc1ccc(Nc2ncncc2-c2nc(-c3ccccc3)no2)cc1	none
Cc1ccc(C(=O)NCC(O)c2ccc(F)cc2F)cn1 (centres undefined)	none
COc1ccc(CC(=O)Nc2ccc3n(c2=O)C[C@H]2C[C@@H]3CN(C(=O)Nc3ccc(OC)cc3)C2)cc1	none
Cc1c(C(=O)NCc2ccc(F)cc2)sc2nc(-c3ccccc3)cn12	none
COc1ncccc1-c1cc2c(ccn2CC2CCN(C)CC2)c(N2CCOCC2)n1	KDM5B inh 25µM
CCCN(C(=O)Cn1nc(Cc2ccncc2)c2ccccc2c1=O)c1ccc(CC)cc1	none
CN(C)C[C@@H]1CN(C2CCOCC2)C[C@H]1NC(=O)c1cc2ccccc2[nH]1	KDM5B inh 28.2µM
CC(C)c1cc(C(=O)N[C@@H]2COCC[C@@H]2Oc2cccc(F)c2)nc(N)n1	KDM5B inh 28µM
COc1ccc(-c2noc([C@@H]3CCCN3C(=O)c3ccc(F)cc3Cl)n2)cc1	none
